Measured values: PubChem BioAssay AID720648 (The Scripps Research Institute Molecular Screening Center, 2013)
The whole screen tested about 370,000 compounds, of which about 3,100 (0.84%) were called active. What follows is part of a selection rich in actives, with near analogues and random picks from the rest. Unmarked numbers belong to inactive results.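 The calls were made as follows: active = inhibition above the mean of compounds lying between control limits plus 3 SD, set per campaign (cut at about 8.5% in these data); inactive = the rest.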

Molecular target: Disintegrin and metalloproteinase domain-containing protein 17 (Homo sapiens) (UniProt P78536)
Sequence (P78536 215-824 limits assumed): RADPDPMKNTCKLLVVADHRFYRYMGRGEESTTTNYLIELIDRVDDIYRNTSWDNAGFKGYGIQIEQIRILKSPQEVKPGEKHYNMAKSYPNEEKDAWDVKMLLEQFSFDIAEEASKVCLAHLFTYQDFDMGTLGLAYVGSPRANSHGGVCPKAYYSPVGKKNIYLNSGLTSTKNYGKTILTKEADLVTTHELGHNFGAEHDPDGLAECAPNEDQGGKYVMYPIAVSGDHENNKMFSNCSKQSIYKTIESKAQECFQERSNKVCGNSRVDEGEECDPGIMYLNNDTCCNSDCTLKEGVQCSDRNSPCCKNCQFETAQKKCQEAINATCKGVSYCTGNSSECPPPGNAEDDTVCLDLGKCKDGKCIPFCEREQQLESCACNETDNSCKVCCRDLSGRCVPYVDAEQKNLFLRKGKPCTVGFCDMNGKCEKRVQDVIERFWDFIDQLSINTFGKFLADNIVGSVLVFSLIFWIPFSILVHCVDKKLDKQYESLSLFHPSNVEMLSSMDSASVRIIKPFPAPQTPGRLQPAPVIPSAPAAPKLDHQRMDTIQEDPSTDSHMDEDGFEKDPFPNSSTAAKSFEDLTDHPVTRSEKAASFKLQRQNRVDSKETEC
Assay: inhibition of ADAM17 peptide cleavage – biochemical, QFRET, primary screen (AID 720648);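 also: 0% = DMSO-only wells as the low control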
Settings: recombinant ADAM17, EDANS/DABCYL FRET peptide cleavage; at 6.95 µM; stronger effect = higher value

| Structure (SMILES) | inhibition |
| --- | --- |
| CC(=O)NCC1=C(c2ccc3ccccc3c2)C[C@@H]2CC[C@H]1N2Cc1ccco1 | 1.8% |
| COC(=O)C1=C(c2ccc(F)cc2OCc2ccccc2)C[C@@H]2CC[C@H]1N2C(=O)NCc1ccc(Cl)cc1 | 3.55% |
| CO[C@H]([C@H](C)/C=C/N(C)C=O)[C@@H](C)C(=O)CC[C@H](C)[C@H](O)[C@H](C)[C@H]1OC(=O)/C=C/C(C)=C/[C@H](O)[C@H](OC)C[C@@H]2C=CC[C@@H](C[C@H](OC)[C@@]3(CO3)[C@@H](OC)C[C@@H](OC)[C@@H]1C)O2 | -1.19% |
| COC(=O)C1=C(c2cccc(OCc3ccccc3)c2)C[C@@H]2CC[C@H]1N2C(=O)NCc1ccc(Br)cc1 | 7.72% |
| CCN1CCN(c2ccc([N+](=O)[O-])cc2C#N)CC1 | -2.11% |
| O=C1C2(Cl)C3(Cl)C4(Cl)C(Cl)(Cl)C5(Cl)C3(Cl)C1(Cl)C5(Cl)C24Cl (stereo not given) | 11.4% (active) |
| O=C1NC(=O)C(C/C=C/c2ccccc2)C(=O)N1 | -2.76% |
| Cc1ccc(C(C)C)c(OCC(=O)N2CCN(CC(=O)N3CCOCC3)CC2)c1 | 1.57% |
| CCOP(=O)(OCC)C(NC(=O)NC)C(N)=O (stereo not given) | -4.24% |
| CNC(=O)Nc1ccc(C(O)(C(=O)OC)C(F)(F)F)cc1 (stereo not given) | -0.16% |
| Cc1nc2ccccc2c(=O)n1-c1ccc(Cl)cc1Cl | 0.07% |
| CN(C)C(=O)Oc1ccc2c(c1)O/C(=C\c1ccccc1)C2=O | -16.6% |
| Cn1cc(C(=O)OCC(=O)N2CCCC2)c2ccccc21 | 1.16% |
| COC(=O)C1=C(c2ccc(-c3ccccc3)c(F)c2)C[C@@H]2CC[C@H]1N2C(=O)NCc1ccc(F)cc1 | 16.6% (active) |
| CCOC(=O)CC(SP1(=S)OCC2(CCCCO2)C(C2CCCCO2)O1)C(=O)OCC (stereo not given) | 12.4% (active) |
